TDP1 cell CPT = DT40-hTDP1 cell growth loss with CPT | hit rate 12% among 420,000 | Potency, µM (top dose mostly 46.2 µM), for the others: at the highest dose activity change, negative = growth inhibition, most hits filed as inhibitors | chicken DT40 Tdp1-/-;hTDP1 cells + 20 nM CPT, ATP luminescence, 48 h | AID 686979; also: potency is read from the fitted curve at half-maximal effect; nearly all actives have a fitted effect of over 55% in size
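Chicken DT40 Tdp1-/- cells stably complemented with human TDP1 were seeded at 400 cells/well in medium containing 20 nM camptothecin, exposed to pin-transferred compounds, and grown at 37 °C for at least 48 hr. Viability was read as ATP luminescence.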
RORg inh = inhibitors of mouse ROR gamma transcriptional activity; Potency, µM (series often up to 53.6 µM), for inactives: at the highest dose activity change, negative = inhibition, hits mostly inhibitors; hit rate 5.4% among 310,000; Drosophila S2 Gal4-RORgamma UAS-luciferase reporter, 20 h; AID 2551; also: potency is read from the fitted curve at half-maximal effect; nearly all actives have a fitted effect of over 60% in size
Target sequence (P51450 whole entry, looked up, the tested form may be a part): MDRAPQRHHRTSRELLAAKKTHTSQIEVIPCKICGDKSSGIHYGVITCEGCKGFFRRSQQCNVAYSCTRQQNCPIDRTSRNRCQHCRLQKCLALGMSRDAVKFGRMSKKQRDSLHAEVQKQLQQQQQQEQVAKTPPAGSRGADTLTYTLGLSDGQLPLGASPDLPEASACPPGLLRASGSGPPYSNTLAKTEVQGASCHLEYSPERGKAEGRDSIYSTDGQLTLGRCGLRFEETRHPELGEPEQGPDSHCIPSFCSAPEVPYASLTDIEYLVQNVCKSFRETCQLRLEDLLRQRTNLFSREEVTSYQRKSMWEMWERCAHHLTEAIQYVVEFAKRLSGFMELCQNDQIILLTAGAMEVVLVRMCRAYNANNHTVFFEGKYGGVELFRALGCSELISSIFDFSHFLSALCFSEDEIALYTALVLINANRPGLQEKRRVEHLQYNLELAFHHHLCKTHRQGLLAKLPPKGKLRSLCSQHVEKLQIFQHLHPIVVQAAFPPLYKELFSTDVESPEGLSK
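Compounds are pin-transferred onto Drosophila Schneider cells expressing a copper-inducible Gal4–ROR gamma transactivation domain fusion. After 1 hr, copper sulfate is added to 700 uM final; luciferase is read 20 hr later.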
Gal4-VP16 FLuc = Gal4-VP16 reporter inhibition counter-screen. Drosophila S2 Gal4-VP16 UAS-luciferase, luminescence, 20 h. Potency, µM (titrated, usually from 53.6 µM), inactives show at the top dose activity, negative = inhibition, hits mostly inhibitors. hit rate 3.5% among 310,000;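 also: Gal4-VP16 expression switched on by copper sulfate through the metallothionein promoter; potency is read from the fitted curve at half-maximal effect; nearly all actives have a fitted effect of over 50% in size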
IL1B secr inh = blocks inflammasome-driven IL-1 beta release | THP-1 LPS/ATP IL-1B secretion, AlphaLISA, 16 h; active compounds read low | hit rate 4.7% among 360,000 | activity change, % at 57.5 µM | AID 743279; in the data active = activity change below about -50%; inconclusive = mostly about -30% to -49%
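Secreted IL-1B measured by AlphaLISA bead assay after 16 h compound exposure of THP-1 cells; compounds (final up to 57.5 uM) added 1 h before LPS (250 ng/mL) and ATP (1.25 mM) stimulation; lower signal means less secretion.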
ELG1 DNA repair = inhibitors of ELG1-dependent DNA repair in HEK293T cells; HEK293T ELG1-luciferase reporter, luminescence, 16 h; DNA damage induced by 5-fluorouridine; hit rate 2.3% among 330,000; AID 504467; Potency, µM (highest dose often 46.1 µM), without a hit: at the highest dose activity change, negative = inhibition, hits mostly inhibitors; also: potency is read from the fitted curve at half-maximal effect; nearly all actives have a fitted effect of over 55% in size
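Step one: seed 2,000 cells per well. Step two: pin-transfer compound or DMSO alongside 5-fluorouridine. Step three: incubate 16 hr, 37 °C, 5% CO2. Step four: add ONE-Glo, wait 30 min, read luminescence.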
DT40 TDP1 no CPT = qHTS for Inhibitors of human tyrosyl-DNA phosphodiesterase 1 (TDP1): qHTS in cells in absence of CPT | Potency, µM (titrated, usually from 46.2 µM), without a hit: at the highest dose activity change, negative = growth inhibition, usual class: inhibitors | DT40 Tdp1-/- hTDP1 cells, no CPT, ATP luminescence, 48 h | hit rate 15% among 420,000; also: potency is read from the fitted curve at half-maximal effect; nearly all actives have a fitted effect of over 55% in size
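Readout: luminescence from CellTiter-Glo after 30 min in the dark at RT. Cells: DT40 Tdp1-/- with stable hTDP1, 400/well. Exposure: compounds alone, ≥48 hr, 37 °C.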
* hit, by the source's call; [ ] = remark or other dose. A selection: hits, their analogues and other compounds. The true share with any hit is near 21%. Unless noted, calls follow the shape of the dose curve; as a rule, active = well fitted curve in the direction sought with a large enough effect; inconclusive = small, poorly fitted or top-dose-only effect, or another doubt; inactive = no such curve, though single readings can be large; an effect the other way counts as inactive or inconclusive. % is scaled to controls: 0 for no effect and ±100 for the full control effect.

Results for CC(c1ccco1)N(C(=O)C12CC3(C)CC(C)(CC(C)(C3)C1)C2)c1ccccn1 (configuration not stated) ?
TDP1 cell CPT: -100.3%; RORg inh: -12.2%; Gal4-VP16 FLuc: 7.1%; IL1B secr inh: -13.0; ELG1 DNA repair: 10.0%; DT40 TDP1 no CPT: inconclusive

What do the screens show for `c1ccc(-c2ccccc2OCCCCN2CCCCC2)cc1`?
TDP1 cell CPT: inconclusive; RORg inh: -42.9%; Gal4-VP16 FLuc: -17.7%; IL1B secr inh: -62.7*; ELG1 DNA repair: -21.0%; DT40 TDP1 no CPT: 16.4µM*

How did CC(=O)Nc1ccc(S(=O)(=O)N(C)CC(=O)NNC(=O)Cc2nc3ccccc3n2C)cc1 do in these assays?
TDP1 cell CPT: -2.8%; IL1B secr inh: 8.2; ELG1 DNA repair: -6.1%; DT40 TDP1 no CPT: -21.1%

How did CC1(C)Cc2ccccc2C(/C(C#N)=N/O)=N1 do in these assays?
TDP1 cell CPT: 14.6µM*; RORg inh: inconclusive; Gal4-VP16 FLuc: -6.5%; IL1B secr inh: -17.9; ELG1 DNA repair: -23.5%; DT40 TDP1 no CPT: 23.1µM*

What do the screens show for `CC(O)[C@H]1CN=C(N)N1CCCCC1CCCCC1` (some centres not stated)?
TDP1 cell CPT: 9.2µM*; RORg inh: -21.9%; Gal4-VP16 FLuc: 1.6%; IL1B secr inh: inconclusive; ELG1 DNA repair: -12.7%; DT40 TDP1 no CPT: 8.2µM*

What do the screens show for `COc1ccc(N2CCN(C(=O)c3cn(C)c(=O)c4c3c3ccccc3n4C)CC2)cc1`?
TDP1 cell CPT: inconclusive; RORg inh: 27.9%; Gal4-VP16 FLuc: 14.2%; IL1B secr inh: 28.3; ELG1 DNA repair: inconclusive; DT40 TDP1 no CPT: 14.6µM*

Results for COc1ccc(C(=O)N2CCC[C@@]3(CCN(Cc4cc(C(F)(F)F)cc(C(F)(F)F)c4)C3)C2)cc1 ?
TDP1 cell CPT: -9.5%; RORg inh: 27.0%; Gal4-VP16 FLuc: -2.6%; DT40 TDP1 no CPT: inconclusive

What do the screens show for `CC(C)C(C(=O)NCc1ccccc1)N1CCN(C(=O)C2CCCO2)CC1` (configuration not stated)?
TDP1 cell CPT: 8.3%; IL1B secr inh: 28.2; DT40 TDP1 no CPT: -7.9%

Results for O=C(C[C@H]1CC[C@@H]2[C@H](COC[C@@H](O)CN2Cc2cccc(F)c2)O1)NCC1CCCCC1 ?
TDP1 cell CPT: 20.6µM*; IL1B secr inh: 22.2; DT40 TDP1 no CPT: 20.6µM*

How did Cc1ccc(Cl)cc1NC(=O)c1oc2ccc(S(=O)(=O)N3CCC4(CC3)OCCO4)cc2c1C do in these assays?
TDP1 cell CPT: -24.5%; DT40 TDP1 no CPT: -14.7%

What do the screens show for `Cc1ccc(-c2nn(-c3ccccc3)cc2C(=O)N2CCOCC2)cc1`?
TDP1 cell CPT: -3.8%; RORg inh: -0.2%[10 µM]; Gal4-VP16 FLuc: -1.3%; IL1B secr inh: -9.7; ELG1 DNA repair: -6.1%; DT40 TDP1 no CPT: -9.2%

How did CCOc1ccc(/C=C/c2nc(C#N)c(N(C)C)o2)cc1 do in these assays?
TDP1 cell CPT: 16.4µM*; DT40 TDP1 no CPT: 14.6µM*

What do the screens show for `Cc1ccccc1Cn1c(CCCNC(=O)C2CCCCC2)nc2ccccc21`?
TDP1 cell CPT: 18.4µM*; DT40 TDP1 no CPT: 14.6µM*

What do the screens show for `COc1cccc([C@H]2Oc3ccc(OC)cc3/C(=N\O[C@@H]3O[C@H](COC(C)=O)[C@H](OC(C)=O)[C@H](OC(C)=O)[C@H]3OC(C)=O)[C@@H]2O)c1`?
RORg inh: 9.3%[10 µM]; Gal4-VP16 FLuc: -1.2%[10 µM]

How did Cn1cc(S(=O)(=O)N2CCCCC2)cc1C(=O)N1CCN(c2ccccc2F)CC1 do in these assays?
TDP1 cell CPT: -23.3%; DT40 TDP1 no CPT: inconclusive

How did COc1ccc(NC(=O)CN2CCCN(S(=O)(=O)c3ccc(Br)cc3)CC2)c(OC)c1 do in these assays?
TDP1 cell CPT: inconclusive; DT40 TDP1 no CPT: 23.1µM*

What do the screens show for `COc1ccc2cc([C@H](C)C(=O)N(C)Cc3ccccc3N3CCCC3)ccc2c1`?
TDP1 cell CPT: 23.1µM*; RORg inh: inconclusive; Gal4-VP16 FLuc: -2.4%; IL1B secr inh: -7.7; ELG1 DNA repair: inconclusive; DT40 TDP1 no CPT: 25.9µM*

How did C=C(C)COc1ccc(-c2nc(N)ncc2Oc2ccc(OC)cc2)c(O)c1 do in these assays?
TDP1 cell CPT: inconclusive; RORg inh: 9.5%; Gal4-VP16 FLuc: -25.1%; IL1B secr inh: 0.0; ELG1 DNA repair: -23.2%; DT40 TDP1 no CPT: 29.1µM*

What do the screens show for `CC(C)Cc1nn2c(=O)cc(COC(=O)c3cccc(NS(C)(=O)=O)c3)nc2s1`?
TDP1 cell CPT: 3.1%; DT40 TDP1 no CPT: -0.9%

What do the screens show for `O=c1cc(N2CCN(c3ccccc3Cl)CC2)[nH]c(=O)n1Cc1ccc(F)cc1`?
TDP1 cell CPT: 4.61µM*; RORg inh: 10.4%; Gal4-VP16 FLuc: -8.4%; IL1B secr inh: 18.2; ELG1 DNA repair: inconclusive; DT40 TDP1 no CPT: 1.46µM*

Results for CCN(CC)C(=O)c1sc2c(c1C)c(=O)n(-c1ccc(C)c(C)c1)c(=O)n2Cc1cccc(Cl)c1 ?
TDP1 cell CPT: 20.6µM*; DT40 TDP1 no CPT: inconclusive

Results for COC(=O)c1ccc(N2CCCCC2)c(NS(=O)(=O)c2ccc(C)cc2)c1 ?
TDP1 cell CPT: 16.4µM*; RORg inh: 6.9%; Gal4-VP16 FLuc: -0.3%; IL1B secr inh: -2.1; ELG1 DNA repair: -7.7%; DT40 TDP1 no CPT: inconclusive

What do the screens show for `N#C/C(=C/c1ccc(CNC(=O)C(=O)Nc2cc(Cl)cc(Cl)c2)o1)C(=O)NCc1cccnc1`?
TDP1 cell CPT: inconclusive; RORg inh: 12.0%[10 µM]; Gal4-VP16 FLuc: 5.8%; IL1B secr inh: 10.2; ELG1 DNA repair: 1.6%; DT40 TDP1 no CPT: inconclusive

How did Cc1ccc(S(=O)(=O)N2[C@H](CC(=O)c3ccccc3)OC[C@@H]2C)cc1 do in these assays?
TDP1 cell CPT: inconclusive; IL1B secr inh: 28.3; DT40 TDP1 no CPT: inconclusive

How did CCc1ccc(-c2nn(CC(=O)NCc3ccccc3)c3c2cnc2ccc(C)cc23)cc1 do in these assays?
TDP1 cell CPT: -10.8%; DT40 TDP1 no CPT: -13.1%
